Compound activity as filed in PubChem.
PAFAH2 inh – inhibitors of human PAFAH2 | recombinant PAFAH2, FP-rhodamine activity probe, fluorescence polarization | inhibition, % at 3.39 µM | 340,000 compounds, 0.99% hits | Q99487 | AID 492956;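 active = inhibition above the mean over all tested compounds plus 3 SD, cut at about 30% in these data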;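 also: inhibitors block probe labeling of enzyme so polarization drops; 0% = enzyme with DMSO and 100% = wells lacking PAFAH2 protein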
pPAFAH FP inh – inhibitors of human plasma PAF acetylhydrolase (pPAFAH); 330,000 compounds, 1.5% hits; recombinant pPAFAH, FP-rhodamine probe fluorescence polarization; inhibition, % at 3.39 µM; Q13093;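 active = inhibition above the mean inhibition across the screen plus 3 SD, cut at about 25% in these data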;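 also: inhibitors block binding of the rhodamine activity-based probe so polarization drops; 0% = enzyme with DMSO and 100% = wells lacking pPAFAH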
Target sequence (Q13093 whole entry, looked up): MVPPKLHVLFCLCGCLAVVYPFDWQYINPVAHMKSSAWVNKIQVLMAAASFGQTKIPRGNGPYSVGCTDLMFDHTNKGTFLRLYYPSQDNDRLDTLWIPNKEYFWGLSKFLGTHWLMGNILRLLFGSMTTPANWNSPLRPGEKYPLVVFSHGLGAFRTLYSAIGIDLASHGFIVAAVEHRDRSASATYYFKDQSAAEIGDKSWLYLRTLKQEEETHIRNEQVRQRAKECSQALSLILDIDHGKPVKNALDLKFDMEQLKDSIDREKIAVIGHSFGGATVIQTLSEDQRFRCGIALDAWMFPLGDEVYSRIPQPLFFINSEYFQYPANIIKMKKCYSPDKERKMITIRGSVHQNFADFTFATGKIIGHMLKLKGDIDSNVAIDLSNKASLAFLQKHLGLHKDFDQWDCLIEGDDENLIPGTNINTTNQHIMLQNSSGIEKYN
TCR-CD3 inh – human TCR-CD3 binding inhibition; TAMRA-labeled TCR probe fluorescence, biochemical; inhibition, % at 9.4 µM; 360,000 compounds, 0.37% hits; in the data active = inhibition above about 19%;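 also: recombinant mutant TCR 2C K166C tagged with TAMRA read by polarization; 0% = receptor in buffer alone and 100% = receptor with positive control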
PAFAH1B3 inh – inhibitors of human PAFAH1B3; 340,000 compounds, 0.28% hits; Q15102; inhibition, % at 3.39 µM; recombinant PAFAH1B3, FP-rhodamine probe, fluorescence polarization;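 active = inhibition above the screen-wide average of all tested compounds plus 3 SD, cut at about 25% in these data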;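 also: 0% = enzyme with DMSO only and 100% = wells lacking PAFAH1B3 protein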
Target sequence (Q15102 whole entry, looked up): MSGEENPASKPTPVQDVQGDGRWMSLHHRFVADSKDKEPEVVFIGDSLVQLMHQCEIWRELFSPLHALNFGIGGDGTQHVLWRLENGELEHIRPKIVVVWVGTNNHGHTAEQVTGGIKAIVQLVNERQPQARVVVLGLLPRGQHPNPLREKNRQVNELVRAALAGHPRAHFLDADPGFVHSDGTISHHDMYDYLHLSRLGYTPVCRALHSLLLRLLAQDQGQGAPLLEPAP
PAFAH1B2 FP inh – blocks human PAF acetylhydrolase 1b catalytic subunit 2. P68402. recombinant PAFAH1B2, FP-rhodamine activity probe, fluorescence polarization. inhibition, % at 3.39 µM. 340,000 compounds, 1.2% hits;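 active = inhibition above the mean of all tested compounds plus 3 SD, cut at about 24% in these data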;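 also: 0% = enzyme with DMSO and 100% = wells lacking PAFAH1B2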
* hit, by the source's call; · = no result shown. Most compounds without a hit are left out; they make up all but 2.7% or so of the library.

SMILES	PAFAH2 inh	pPAFAH FP inh	TCR-CD3 inh	PAFAH1B3 inh	PAFAH1B2 FP inh
O=C(Oc1ccc(Br)cc1C(=S)N1CCOCC1)c1ccc(F)cc1	12.9	4.8	·	9.4	2.3
O=C(CCCN1C(=O)/C(=C/c2cccs2)SC1=S)Nc1ccccc1O	-2.3	-4.9	-7.2	3.3	1.4
CCC1C/C(=C/c2ccco2)C(=O)/C(=C/c2ccco2)C1 (stereo not given)	·	36.7*	·	·	·
COc1ccc(S(=O)(=O)Nc2cccc(F)c2)cc1C	5.9	26.5*	4.4	0.0	-2.9
Cc1ccc(NC(=S)NC(=O)Cc2ccccc2)c(O)c1	6.5	·	4.7	2.2	3.8
Cc1cccc(NC(=O)Cn2cnc3ccc(S(=O)(=O)N4CCC(C)CC4)cc3c2=O)n1	-1.2	0.8	-1.8	1.0	24.2*
CCC(C)c1ccc(C(C)NC(=S)NCc2ccc(F)cc2)cc1 (stereo not given)	-2.0	-1.2	-8.8	-5.4	24.4*
O=C(CC1C[C@H](C(=O)N2CCOCC2)[C@@]2(CCC3CCCC3)c3[nH]c4ccccc4c3CCN2C1=O)NCc1ccco1 (stereo not given in full)	1.0	1.8	6.3	9.0	4.5
CN(C)C(=O)COC(=O)c1ccccc1Nc1ccc(SC(F)F)cc1	5.6	25.8*	-0.9	9.5	4.1
O=C(O)c1cc(N/N=C2/CC(c3ccccc3)Oc3ccccc32)ccc1Cl (stereo not given)	16.6	33.9*	0.3	7.4	1.6
O=C(CSCC(=O)Nc1ccccc1)N/N=C/c1c(O)ccc2ccccc12	8.3	11.4	7.4	15.5	4.8
O=C(O)c1[nH]c2ccccc2c1NS(=O)(=O)c1ccc(F)cc1	3.1	3.3	-4.5	-1.2	24.1*
COc1cc(/C=C2\CCCc3c2nc2ccccc2c3C(=O)O)cc(OC)c1O	9.9	8.9	2.4	4.9	-1.3
N/C(Cc1ccc([N+](=O)[O-])cc1)=N\OC(=O)c1ccccc1Br	-0.6	7.3	1.2	6.4	1.9
O=C(CSCc1ccccc1Cl)NNC(=S)Nc1ccccc1	7.7	28.9*	-8.2	-5.4	7.7
CC(C)c1ccc(/C=C2\Oc3c(ccc(O)c3CN3CCN(C)CC3)C2=O)cc1	75.7*	14.3	-1.0	8.2	25.2*
O=C1N[C@@H](Cc2ccccc2)COC(=O)[C@@H](Cc2ccc(F)cc2)CC/C=C/C[C@@H]1CC(=O)N(CCO)Cc1ccccc1	14.9	9.3	-9.2	4.2	25.9*
CCOC(=O)C1CCCN(CC(=O)Nc2nccs2)C1 (stereo not given)	1.9	27.7*	2.5	4.6	2.3
CCCOc1ccc(F)cc1-c1cc(C(=O)Nc2ccc(C(C)C)cc2)[nH]n1	·	·	-0.9	·	·
O=C(N/N=C/c1cc(Br)c(O)c(Br)c1)c1cc2c(ccc3ccccc32)o1	29.2	·	14.7	43.0*	49.2*
COc1ccc(NS(=O)(=O)c2cccc(C(=O)NCC(c3ccco3)N3CCCCC3)c2)cc1 (stereo not given)	3.7	30.7*	0.0	3.8	0.6
Cn1c(=O)c2c(nc(Oc3ccccc3Br)n2C)n(C)c1=O	6.6	·	6.9	7.5	3.4
O=C(CCCN1C(=O)/C(=C\c2cccs2)SC1=S)Nc1ccc(O)cc1C(=O)O	13.2	25.3*	12.8	5.1	43.9*
CCOc1ccc(OCCC(=O)OCC(=O)Nc2cc(C)nn2-c2ccccc2)cc1	-2.8	21.6	12.9	0.6	7.8
O=C(N/N=C/c1c(O)ccc2ccccc12)c1cccnc1	10.6	25.1*	7.5	24.9	19.6
SMILES	PAFAH2 inh	pPAFAH FP inh	TCR-CD3 inh	PAFAH1B3 inh	PAFAH1B2 FP inh
O=[N+]([O-])c1ccc(-c2csc(N/N=C/c3cccnc3)n2)cc1	-1.6	2.7	3.7	9.8	6.6
Cc1ccc(C(=O)OCC(=O)c2ccc(CC(=O)N3CCOCC3)s2)cc1C	11.2	27.1*	-2.5	2.7	2.4
Cc1ccccc1COC(=O)c1cc([N+](=O)[O-])ccc1N1CCOCC1	-13.6	3.7	7.5	-3.8	3.8
O=C(N[C@H](C(=O)N1CCC[C@H]1C(=O)NCc1ccccc1)C1CCCCC1)c1ccc(Cl)c(Cl)c1	·	·	1.1	·	·
Cc1cc(C)c(S(=O)(=O)N2CCN(C(=O)c3ccccc3OCc3c(C)noc3C)CC2)c(C)c1	8.8	·	-3.8	-1.6	1.3
CCN(CC)c1cccc(OC2=NS(=O)(=O)c3ccccc32)c1	2.3	24.9*	52.8*	-3.3	-0.8
O=C(NN=C1CCN(Cc2ccccc2)CC1)c1ccccc1O	-0.1	2.6	18.3	4.5	4.3
Cc1cc(=O)[nH]c(SCC(=O)Nc2nc3ccccc3s2)n1	8.2	1.6	-5.2	5.0	0.2
CCCCOC(=O)Nc1nnc(COc2ccccc2)s1	-5.3	4.5	2.0	-6.2	7.1
O=[N+]([O-])c1cccc(/C=N/Nc2nc(NCc3ccccc3)nc(N3CCOCC3)n2)c1O	-0.1	25.2*	2.9	10.6	5.6
Cc1ccc(CSCc2ccc(C(=O)O)o2)cc1	0.9	24.2	-4.5	-1.4	29.4*
CN1CCN(CC/C=C2/c3ccccc3Sc3ccc(S(=O)(=O)N(C)C)cc32)CC1	10.1	24.9*	-3.7	5.9	0.3
N#Cc1c(NC(=O)CSc2n[nH]c(N)n2)oc(-c2ccccc2)c1-c1ccccc1	-3.2	11.5	1.6	9.5	25.0*
COc1ccc(CNC(=O)c2cc(-c3ccncc3)nc3c(C)cc(C)cc23)cc1OC	-4.2	0.0	5.7	8.1	0.4
C/C(=N\Nc1ccc(Cl)c(C(=O)O)c1)c1ccc[nH]1	12.8	32.5*	-7.3	17.2	4.2
O=c1cc(-c2ccc(O)c(O)c2)oc2cc(O[C@@H]3O[C@H](CO)[C@@H](O)[C@H](O)[C@H]3O)cc(O)c12	52.4*	15.3	·	66.6*	67.0*
COc1cc([N+](=O)[O-])ccc1NC(=S)NNC(=O)c1ccc2c(c1)OCO2	2.7	18.5	-2.9	11.5	9.3
CCCN(CC(=O)Nc1ccccc1OC)C(=O)c1ccc2[nH]c3c(c2c1)CC(C)CC3 (stereo not given)	2.1	11.5	-10.5	2.8	10.5
S=c1[nH]nc(-c2ccco2)n1C1CCCCC1	3.7	3.5	6.8	10.2	26.1*
COc1ccc(-c2cc(=O)oc3cc(OC(=O)C4CCCCC4)ccc23)cc1	-9.6	-2.0	-2.6	-12.2	0.7
COc1ccc(C2CC(c3ccccc3)=NN2c2ccc(Cl)c(C(=O)O)c2)cc1 (stereo not given)	7.2	34.0*	8.2	9.7	1.3
O=c1ccn(C2CCCCC2)c(=O)[nH]1	·	·	2.7	·	·
CCC(CC)C(=O)NCc1ccc2c(c1)cc(C)n2C	3.2	-1.9	1.2	8.1	1.0
CCNC1=C(Cl)C(=O)c2ccccc2C1=O	-1.5	4.3	2.0	17.1	4.5
